The results in this text go back to PubChem BioAssay (NCI).

The panel holds about 83,000 compounds, 20% with a hit somewhere; the sample as a whole holds those more often.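 Results are percent growth after 48 hours of single-concentration exposure. 100 means growth as in untreated cells, lower positive values show inhibition; negative values down to -100 show cell death.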 Values without a mark were called inactive. The source made the active and inactive calls. The calls were made as follows: active = growth percent below 10; inactive = the rest.

For the experiment, the system named is HOP-92 NSCLC. Put plainly: NCI-60 one-dose screen, 48 h (100 = growth as untreated, 0 = no growth, -100 = all killed). The conditions noted are these: 10 µM.
For `COc1ccc(/C=C(/C(=O)N2CCCCC2)c2cc(OC)c(OC)c(OC)c2)cc1`, the growth is 45.5%.
Then `COc1ccc(OC)c(Cn2cc3c(c2)-c2oncc2CC3)c1`, with 59.8%.
As to `COc1ccc(CN2C(=O)/C(=C\C(=O)c3ccc(OCCN4CCCCC4)cc3)c3ccccc32)cc1`, the growth was 39%.
In the case of `COc1ccc(/C=C2\SC(=O)N(Cc3cc(=O)oc4ccc(OC)cc34)C2=O)cc1`, the growth is 86%.
The result for `O=c1oc2ccc3ccccc3c2cc1-c1ccnc2[nH]c(=S)[nH]c(=O)c12` reads 88.3%.
The result for `O=C(O)c1occ(Cl)c1Cl` reads 95.3%; that for `COc1ccc(Cn2cc3c(c2-c2ccccc2)CCc2cnoc2-3)cc1OC`, 61.1%.
As to `CCCCN(CCCC)CC(O)CN(CC)CC` (stereo not given), the growth is 93.4%.
Consider `O=C(/C=C/c1c[nH]c2ccccc12)c1cc2ccccc2o1`, for which the growth is 83.2%.
As for `COc1ccc2sc(-n3nc4nc5n(c(=O)c4c3N)-c3ccccc3Sc3ccccc3-5)nc2c1`, the growth is 74.1%.
On to `CCOC(=O)NNc1[nH]c(-c2ccc(OC)cc2)cc1C#N`, for which the growth is 76.4%.
Then `COc1ccc(-c2cn3ccnc3c(-c3ccc4ncn(C5CCCCC5)c4c3)n2)cc1`, with 47.7%; and `CCOC(=O)C1=NN(c2ccccc2)C2=NC(=O)/C(=C\c3cn(-c4ccccc4)nc3-c3cc4ccccc4o3)C(=O)N12`, with 63.5%.
Consider `O=C(/C=C1\C(=O)N(Cc2ccc([N+](=O)[O-])cc2)c2ccccc21)c1ccc(OCCN2CCCCC2)cc1`, for which the growth was -74.5% (active).
For `NNC(=S)N1N=C(c2cc3ccccc3o2)CC1c1c[nH]c2ccccc12` (stereo not given), the growth is 50.1%.
For the compound `O=C(/C=C1\C(=O)N(Cc2ccccc2)c2ccccc21)c1ccc(OCCN2CCCCC2)cc1`, the growth is 10.7%.
The result for `COc1ccc(CN2C(=O)/C(=C\C(=O)c3ccc(OCCN4CCCC4)cc3)c3ccccc32)cc1` reads 54.4%.
On to `C[C@@H](c1ccc2c(c1)[nH]c1ccc(Cl)cc12)c1nc2ccccc2[nH]1`, for which the growth was 120%.
The result for `c1ccc(-c2cn3ccnc3c(-c3ccc4ncn(C5CCCCC5)c4c3)n2)cc1` reads 46.3%; that for `C[C@@H](c1ccc2c(c1)[nH]c1ccc(Cl)cc12)c1nc2ccc(Cl)cc2[nH]1`, 99.5%; that for `COc1cc(CNC(=O)CCCC/C=C/C(C)C)ccc1OCc1nnc(Nc2ccccc2F)o1`, 56.4%.
Then `Cc1c(CN(C)C)cc(C(C)C)cc1C(C)C`, with 129%; and `O=S(=O)(O)c1ccc2c(c1)Sc1cc(S(=O)(=O)O)ccc1O2`, with 98.5%.
Turning to `COc1ccc(Cn2cc3c(c2-c2ccccc2)CCc2cnoc2-3)cc1N`, the growth is 64.1%.
The result for `COc1ccc(/C=C(/C(=O)N2CCN(c3ccc(C)cc3)CC2)c2cc(OC)c(OC)c(OC)c2)cc1N` reads 17.6%; that for `C=CCN(C)C`, 110%; that for `CCNc1nnc(COc2ccc(CNC(=O)CCCC/C=C/C(C)C)cc2OC)o1`, 98.3%.
The result for `COc1ccc2oc(=O)cc(CN3C(=O)S/C(=C\c4ccc(Cl)cc4)C3=O)c2c1` reads 86.5%.
In the case of `CC(C)OC(=O)Nn1cnc2ccccc21`, the growth was 95.6%.
For `COc1ccc(Cn2cc3c(c2-c2ccc(OC)cc2)CCc2cnoc2-3)cc1`, the growth was 55.2%.
The result for `COc1cc(Cn2ccc3c2-c2oncc2CC3)cc(OC)c1` reads 57.5%; that for `COc1cccc(Cn2cc3c(c2)-c2oncc2CC3)c1`, 97.1%.
Then `COc1ccc(C2=C/C(=C\c3ccc(Cl)cc3)C(=O)NN2C(=S)NN)cc1`, with 74%; and `COc1ccc(Cn2cc3c(c2)-c2oncc2CC3)cc1OC`, with 84.4%.
Then `COc1ccccc1Nc1nnc(COc2ccc(CNC(=O)CCCC/C=C/C(C)C)cc2OC)o1`, with 79.1%; and `N=c1c2c(=O)n3c(nc2nc2sc4ccc(Cl)cc4n12)-c1ccccc1Sc1ccccc1-3`, with 6.89% (active); and `CCCC(=O)NNc1[nH]c(-c2cc(OC)c(OC)c(OC)c2)cc1C(=O)OCC`, with 84.8%.
For the compound `COc1ccc(Cn2cc3c(c2-c2ccc(O)cc2)CCc2cnoc2-3)cc1`, the growth is 93.1%.
Then `COc1ccc(OC)c(Cn2cc3c(c2-c2ccccc2)CCc2cnoc2-3)c1`, with 59.8%.
Then `CCCCCCCCCCCCCCCCCC1=NCCN1CS(=O)(=O)O`, with 38.5%.
